Screening results deposited in PubChem BioAssay by Broad Institute.
This excerpt belongs to a sample that is enriched for hits.
Tg IFNy HTS = T. gondii growth inhibition with IFN-gamma, primary screen, cell-based; activity change, negative = inhibition, % (no concentration beside the values); Toxoplasma gondii growth in IFN-gamma-treated host cells; stronger effect = lower value; 3.8% of 69,000 active; in the data active = activity change below about -70%, passing the limit was not always enough;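 note: host cells are HeLa cells infected with Toxoplasma gondii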
Starred values were filed as active, the others as inactive; ! = not active in a repeat.

SMILES	Tg IFNy HTS
COc1ccccc1C1CNC(=O)c2nc(CCCN3CCCC3)[nH]c2C1 (stereo unspecified)	-5
COc1ccc(CCCC(=O)N2CCNC(C(=O)O)C2)cc1 (stereo unspecified)	5
C[C@H]1[C@H](C)CC[C@]2(C(=O)O)CC[C@]3(C)C(=CCC4[C@@]5(C)C[C@@H](O)[C@H](O)[C@@](C)(CO)C5[C@H](O)C[C@]43C)[C@H]12 (stereo partly specified)	-28
CC(=O)c1c(N)nc(C)nc1-c1ccccc1	16
C[C@@H]1CN([C@@H](C)CO)S(=O)(=O)c2ccc(C#Cc3cccc(F)c3)cc2O[C@@H]1CN(C)S(=O)(=O)c1cn(C)cn1	32
COc1cc(F)ccc1-c1cc(CO)ccn1	2
COc1cccc(CC(=O)N2CCC3(CC2)Nc2cc(OC)ccc2-n2cccc23)c1	-34
O=C(c1cccnc1)N1CCc2c([nH]c3ccccc23)C1c1ccc(F)cc1 (stereo unspecified)	76
CCCNC(=O)c1ccc2nnc(C3CN(CC4CC4)CCN3C)n2c1 (stereo unspecified)	5
COCCN1C(=O)CCc2cc(NC(=O)c3ccc(C)cc3)ccc21	-5
CC1=C(C(=O)NCCCN(C)C2CCCCC2)C2(CCN(Cc3ccccc3)CC2)OC1=O	-56
CC(C)c1cc(C(=O)Nc2cccc(Cl)c2N2CCOCC2)nn2cnnc12	-45
CCOC(=O)N1CCC(NC(=O)c2oc3ccc4c(c3c2C)C(O)CC2(CCCCC2)O4)CC1 (stereo unspecified)	-95*
COc1cc2c(c(OC)c1OC)-c1ccc(OC)c(=O)cc1[C@@H](NC(C)=O)CC2	-72*!
C=CCNc1ccccc1C(=O)N(C)Cc1n[nH]c2c1CCCCC2	-3
CCN(Cc1cccc(C(=O)Nc2c(C)cnn2C)c1)[C@H]1COC[C@@H]1O	1
COc1ccc(C(O)c2nccc3cc(OC)c(OC)cc23)cc1OC (stereo unspecified)	0
CC(C)N(C)CC1CCC2(CCN(c3ncccn3)CC2)CO1 (stereo unspecified)	-7
O=C(Cc1ccco1)N1C[C@H]2COC[C@@]2(COc2ccccn2)C1	72
CO[C@@H]1CN(C)C(=O)c2ccc(NC(=O)c3ccno3)cc2OC[C@@H](C)N(S(C)(=O)=O)C[C@H]1C	96
CC(C)OCC(=O)Nc1cnn(CC(=O)Nc2ccc(F)cc2)c1	2
C/C=C/c1ccc([C@@H]2[C@H](CO)N3C(=O)CN(C(=O)Nc4cccc(OC)c4)C[C@@H]23)cc1	9
CN1CCN2c3ccccc3Cc3ccccc3C2C1 (stereo unspecified)	-1
CN(C)CCOc1ccc(-c2nc(-c3ccc4c(c3)CC/C4=N\O)c(-c3ccncc3)[nH]2)cc1	-79*
C[C@@H]1CN([C@@H](C)CO)C(=O)Cc2cc(NS(=O)(=O)c3ccc(Cl)cc3)ccc2O[C@@H]1CN(C)C(=O)Nc1ccc(C(F)(F)F)cc1	-79*
SMILES	Tg IFNy HTS
Cc1cccc(C2c3[nH]c4ccccc4c3CCN2C(=O)c2nonc2C)n1 (stereo unspecified)	-19
COc1ccccc1CNC(=O)c1cc2cc(S(=O)(=O)N(C)C)ccc2n1Cc1ccncc1	1
COCCC(=O)N1Cc2nccn2CC(COCc2cccnc2)C1 (stereo unspecified)	-2
O=C1CCc2cc(S(=O)(=O)Nc3ccc(Cl)cc3)cc3c2N1CC3	-17
CCN(CC)c1ncnc2c1cnn2CC(=O)NCc1cc(F)cc(F)c1	32
Cc1nc(-c2ccc(F)cc2)sc1CCNC(=O)c1cccc(Cl)c1	-56
Cn1cc(N2C[C@@H]3CN(c4ccccn4)C[C@H]3C2=O)cn1	-87*
CCN1c2ccc(F)cc2C(=O)NC12CCN(C(=O)Cc1ccc(Cl)cc1)CC2	11
Cc1ccc(Nc2nc(C(=O)Nc3cc(Cl)ccc3C)nc3ccccc23)cc1	29
CCO[C@@H]1CCN(S(=O)(=O)N(C)C)[C@@H]2CCO[C@H]21	-82*
CS(=O)(=O)N(CC(=O)NCCc1cnc[nH]1)c1cccc(F)c1	-2
O=C(Nc1nnc(SCc2ccccc2)s1)C1COc2ccccc2C1 (stereo unspecified)	-83*
Cc1noc(C)c1C(=O)Sc1cccc(C(F)(F)F)c1	5
Cc1nnsc1-c1nc(-c2ccc(Cl)s2)cs1	-85*
CCOC(=O)N1CCC(NC2CCN(c3cccc(NC(=O)CC4CCCC4)c3)CC2)CC1	-12
COc1ccc2c(c1)OCC(Cc1ccc(OC)c(OC(C)=O)c1)C2=O (stereo unspecified)	-84*
CCOc1ccccc1-c1ccccc1NC(=O)c1cc(-c2ccc(F)cc2)no1	-9
COc1ccc(OCC(O)CN(Cc2ccccc2)Cc2ccccc2)cc1 (stereo unspecified)	-45
CCNc1ccnc(N2CCC3(CCCN(C)C3=O)C2)n1 (stereo unspecified)	-10
CCn1cc(CN(Cc2sc(C)nc2C)C(C)C)cn1	2
CN(C)CCCNC(=O)c1cc(-c2cnc(-c3ccccc3)nc2)cn1C	-29
COc1cc(-c2nc(Nc3ccc(C)cc3)c3ccccc3n2)cc(OC)c1OC	-93*
CN(Cc1cccnc1)C1CCN(C(=O)c2cccnc2)C(C(=O)O)C1 (stereo unspecified)	-5
Cc1ccc(=O)n(CC(=O)N2Cc3cnc(C(C)(C)C)nc3C2)n1	2
N#Cc1cccc(-c2ccc(C3[C@@H]4CN(C(=O)Nc5ccc(C(F)(F)F)cc5)C[C@H]3N4)cc2)c1 (stereo partly specified)	-73*!
SMILES	Tg IFNy HTS
Cc1ccc(C(=O)N(C/C=C/c2ccccc2)CCO)c(F)c1F	-8
Cc1cccc(-c2cc3nc(C)cc(=O)n3[nH]2)c1	-21
CNC(=S)N1N=C(c2c(-c3ccccc3)c3cc(Cl)ccc3[nH]c2=O)CC1c1ccccc1 (stereo unspecified)	156
COc1ccc2[nH]c(=O)c(CNc3ccc(-c4nc5ccc(C)cc5[nH]4)cc3)cc2c1	48
COc1ccc(-c2nc(NCC3CCN(Cc4cccc(Cl)c4)CC3)c3ccccc3n2)cc1	-47
CCc1cc(=O)[nH]c(NC2CCN(C(=O)N3c4ccccc4Sc4ccccc43)CC2)n1	-117*
CCOc1ccc2nc(N3CCCC(C(=O)N4CCN(c5ccccc5OC)CC4)C3)nc(C)c2c1 (stereo unspecified)	-12
CNC(=O)C(C)N(C)Cc1nc2ccccc2n1CC(C)C (stereo unspecified)	33
Cc1nn(Cc2nnc(-c3cccs3)o2)c(C)c1Br	-2
O=C1NN=CC1CCCNC(=S)Nc1cccc(C(F)(F)F)c1 (stereo unspecified)	13
Cc1cccc(S(=O)(=O)N2CC3CCCC(N(C)Cc4ccco4)C3C2)c1 (stereo unspecified)	9
CCN(Cc1ccncc1)C(=O)c1cc(C)sc1NC(=O)C(C)(C)C	103
O=C(N/N=C\c1cc([N+](=O)[O-])ccc1N1CCOCC1)c1ccccn1	3
COc1ccc(CC(=O)N2CCc3ncnc(NC4CC4)c3CC2)cc1	-69
O=C(c1ccccc1)c1ccccc1C(=O)c1ccccc1	-10
CCCSc1nnc(NC(=O)CSc2nnnn2-c2cccc(OC)c2)s1	7
O=C(Cn1ncc2c(N3CCN(c4ccccn4)CC3)ncnc21)NCc1ccccc1	-105*
FC(F)(F)CCc1ccnc(-c2ccc3c(c2)OCCO3)n1	11
